Source: PubChem BioAssay (EPA / NIEHS)
Active and inactive are the calls of the source. The calls were made as follows: active = hit-call score of the fitted dose curve at least 0.9, where 1 is the maximum; inactive = score below 0.9.

Legend:
[1] = ATG_CRE_CIS: Attagene CIS-FACTORIAL HepG2 Assay for human cAMP Responsive Element (CRE) binding protein 3 (AID 2282926); details: HepG2 CRE cis-reporter, Attagene multiplexed mRNA; actives raise or lower the signal
How it was run: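 HepG2 cells transiently transfected with cis-element-driven multiple reporter transcription units; CRE reporter mRNA measured 24 h after dosing by RT-PCR, 6-FAM labelling, HpaI digestion and capillary electrophoresis. Bidirectional fit versus DMSO baseline.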

[2] = target: CCAAT/enhancer-binding protein beta (Homo sapiens) (UniProt P17676); assay: ATG_C_EBP_CIS: Attagene CIS-FACTORIAL HepG2 Assay for human CCAAT/Enhancer Binding Protein (C/EBP) beta (AID 2282927); details: HepG2 Attagene cis-factorial transcription factor reporter; actives raise or lower the signal
CCAAT/enhancer-binding protein beta (Homo sapiens), sequence (P17676 whole entry, looked up): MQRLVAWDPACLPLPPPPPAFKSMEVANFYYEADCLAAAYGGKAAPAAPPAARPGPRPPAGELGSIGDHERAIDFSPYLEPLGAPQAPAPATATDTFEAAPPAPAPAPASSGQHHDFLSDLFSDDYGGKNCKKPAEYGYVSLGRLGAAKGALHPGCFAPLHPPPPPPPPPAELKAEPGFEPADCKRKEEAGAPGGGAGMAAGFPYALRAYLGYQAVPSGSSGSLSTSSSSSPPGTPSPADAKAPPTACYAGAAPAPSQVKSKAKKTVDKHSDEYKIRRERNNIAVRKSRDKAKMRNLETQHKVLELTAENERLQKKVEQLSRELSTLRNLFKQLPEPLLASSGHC
How it was run: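 RT-PCR/capillary electrophoresis fluorescence of reporter mRNA, 24 h post-dose, in HepG2 cells carrying transfected cis-promoter reporter units. Bidirectional curve fitting against DMSO baseline captures gain or loss of signal.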

[3] = ATG_CMV_CIS: Attagene CIS-FACTORIAL HepG2 Assay for human CMV (Internal Marker) (AID 2282928); details: HepG2 CMV promoter reporter, transcription factor profiling; actives raise or lower the signal;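 also: endpoint acts as a background internal control marker rather than a target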
How it was run: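 Cell system: HepG2, transiently transfected multiple reporter units under cis promoters. Exposure: 24 h. Detection: RT-PCR, FAM labeling, HpaI digestion, capillary electrophoresis. Analysis: bidirectional, DMSO baseline.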

[4] = ATG_AP_2_CIS: Attagene CIS-FACTORIAL HepG2 Assay for human Activator Protein 2 (AP-2) (AID 2282932); details: HepG2 AP-2 cis-reporter, Attagene transcription factor profiling; actives raise or lower the signal
How it was run: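 HepG2 cells were transiently transfected with multiple cis-promoter reporter transcription units and dosed for 24 h. Reporter mRNA was measured by RT-PCR with capillary electrophoresis fluorescence; bidirectional fits relative to DMSO baseline.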

[5] = ATG_BRE_CIS: Attagene CIS-FACTORIAL HepG2 Assay for human Bone Morphogenetic Protein (BMP) Response Element (BRE) (AID 2282933); details: HepG2 BMP response element reporter, Attagene transcription factor profiling; actives raise or lower the signal
How it was run: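 Gain- or loss-of-signal was derived by bidirectional fitting against DMSO controls. The signal came from reporter mRNA, measured by RT-PCR and capillary electrophoresis, in HepG2 cells transiently carrying multiple reporter units and dosed for 24 h.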

[6] = target: Transcription factor E2F1 (Homo sapiens) (UniProt Q01094); assay: ATG_E2F_CIS: Attagene CIS-FACTORIAL HepG2 Assay for human E2F Transcription Factor 1 (AID 2282935); details: HepG2 Attagene cis-reporter, E2F reporter RNA transcripts; actives raise or lower the signal
Transcription factor E2F1 (Homo sapiens), sequence (Q01094 whole entry, looked up): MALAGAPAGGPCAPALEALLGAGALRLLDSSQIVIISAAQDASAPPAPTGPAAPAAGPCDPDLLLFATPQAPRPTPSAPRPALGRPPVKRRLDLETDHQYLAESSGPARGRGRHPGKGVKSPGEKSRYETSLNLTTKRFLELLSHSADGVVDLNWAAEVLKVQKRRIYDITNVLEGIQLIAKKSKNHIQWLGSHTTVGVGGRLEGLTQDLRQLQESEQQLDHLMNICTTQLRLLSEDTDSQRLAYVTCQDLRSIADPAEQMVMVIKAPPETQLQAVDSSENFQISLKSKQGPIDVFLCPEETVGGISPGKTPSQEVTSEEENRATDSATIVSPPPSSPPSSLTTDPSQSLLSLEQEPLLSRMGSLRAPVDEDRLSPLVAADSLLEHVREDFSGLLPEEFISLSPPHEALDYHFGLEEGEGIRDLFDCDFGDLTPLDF
How it was run: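 HepG2 cells transiently transfected with multiplexed cis-element reporter units, dosed for 24 h. Reporter mRNA measured by RT-PCR, 6-FAM primer-extension labeling, HpaI digestion and capillary electrophoresis; bidirectional fit versus DMSO baseline.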

[7] = ATG_E_Box_CIS: Attagene CIS-FACTORIAL HepG2 Assay for human Enhancer Box (E-box) (AID 2282936); details: HepG2 E-box cis-reporter transcription, actives raise or lower the signal
How it was run: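 HepG2 cells transiently transfected with multiplexed cis-element reporter units sensing endogenous transcription factor activity; 24 h compound exposure. Reporter mRNA measured by RT-PCR, 6-FAM primer extension, HpaI digestion and capillary electrophoresis; bidirectional fit versus DMSO.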

[8] = ATG_M_61_CIS: Attagene CIS-FACTORIAL HepG2 Assay for M61 Transcription Factor (Internal Marker) (AID 2282937); details: HepG2 Attagene CIS-FACTORIAL M61 internal marker reporter; actives raise or lower the signal
How it was run: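 Cells were transfected with reporter units under cis-regulatory promoters, treated with chemicals for 24 h, then lysed for RNA. Reporter transcripts were quantified by RT-PCR and capillary electrophoresis, and activity was fitted bidirectionally against DMSO.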

[9] = ATG_EGR_CIS: Attagene CIS-FACTORIAL HepG2 Assay for human Early Growth Response 1 (EGR1) (AID 2282938); details: HepG2 Attagene CIS-FACTORIAL EGR reporter mRNA; actives raise or lower the signal
How it was run: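 Endogenous TF activity in HepG2 liver cells was gauged through cis-promoter reporter constructs transiently transfected. After 24 h dosing, reporter mRNA was quantified by RT-PCR and capillary electrophoresis, and curves fitted in both directions versus DMSO.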

[10] = ATG_Ets_CIS: Attagene CIS-FACTORIAL HepG2 Assay for human Erythroblast Transformation Specific (ETS) (AID 2282941); details: HepG2 ETS cis-reporter transcription, actives raise or lower the signal
How it was run: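 After transient cis-reporter transfection, HepG2 cells receive test chemical for 24 h. Reporter mRNA levels, measured by RT-PCR and capillary electrophoresis fluorescence, are analysed bidirectionally relative to the DMSO baseline.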

[11] = ATG_FoxO_CIS: Attagene CIS-FACTORIAL HepG2 Assay for human Forkhead box O (FoxO) (AID 2282943); details: HepG2 Attagene cis-reporter, FoxO element, mRNA; actives raise or lower the signal
How it was run: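 HepG2 cells transiently transfected with cis-promoter-driven multiple reporter transcription units; 24 h after chemical dosing, reporter mRNA quantified by RT-PCR, fluorescent primer extension, HpaI digestion and capillary electrophoresis. Bidirectional fitting versus DMSO baseline.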

[12] = ATG_GLI_CIS: Attagene CIS-FACTORIAL HepG2 Assay for human Zinc Finger Protein GLI1 (AID 2282945); details: HepG2, Attagene cis-factorial reporter mRNA, GLI element; actives raise or lower the signal
How it was run: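 HepG2 cells transiently transfected with cis-promoter multiplexed reporter units report endogenous transcription factor activity. After 24 h chemical exposure, reporter mRNA was quantified by RT-PCR, 6-FAM labelling, HpaI digestion and capillary electrophoresis, with bidirectional fitting against DMSO.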

[13] = ATG_ISRE_CIS: Attagene CIS-FACTORIAL HepG2 Assay for human Interferon Regulatory Factor 1 (IRF1) binding to an Interferon-Stimulated Response Element (ISRE) (AID 2282948); details: HepG2 ISRE cis-reporter (Attagene), mRNA transcription readout; actives raise or lower the signal
How it was run: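 Quantitation relies on labelled RT-PCR fragments separated by capillary electrophoresis. Human HepG2 cells bearing cis-promoter reporter constructs were treated 24 h; DMSO served as baseline for bidirectional fitting.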

[14] = ATG_M_32_CIS: Attagene CIS-FACTORIAL HepG2 Assay for M32 Transcription Factor (Internal Marker) (AID 2282949); details: HepG2 Attagene cis-factorial M32 reporter, mRNA; actives raise or lower the signal;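 also: background control marker of the multiplexed CIS panel rather than a real target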
How it was run: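 Internal background marker read-out: RT-PCR/capillary electrophoresis fluorescence of reporter transcripts from transiently transfected HepG2 cells after 24 h chemical exposure. Activity fitted bidirectionally relative to DMSO negative control.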

[15] = ATG_M_06_CIS: Attagene CIS-FACTORIAL HepG2 Assay for M06 Transcription Factor (Internal Marker) (AID 2282950); details: HepG2 Attagene CIS-FACTORIAL M06 internal marker reporter; actives raise or lower the signal
How it was run: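 Fluorescence-labelled RT-PCR products from cis-promoter reporter units, cut with HpaI and resolved by capillary electrophoresis, give the signal. Cells are human HepG2, dosed for 24 h. Serves as background control, fitted relative to DMSO.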

[16] = ATG_MRE_CIS: Attagene CIS-FACTORIAL HepG2 Assay for human Metal Responsive Element (MRE) (AID 2282954); details: HepG2 MRE cis-reporter transcription, Attagene multiplex; actives raise or lower the signal
How it was run: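 HepG2 cells transiently transfected with multiple cis-element reporter units measure endogenous MTF1-driven transcription. After 24 h compound exposure, reporter mRNA is quantified by RT-PCR with 6-FAM labelling, HpaI digestion and capillary electrophoresis; bidirectional fits versus DMSO.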

[17] = ATG_PXRE_CIS: Attagene CIS-FACTORIAL HepG2 Assay for human Pregnane X Receptor Element (PXRE) (AID 2282957); details: HepG2 Attagene CIS-FACTORIAL PXRE reporter, mRNA; actives raise or lower the signal
How it was run: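 HepG2 cells transiently transfected with cis-element-driven multiplexed reporter units; after 24 h chemical exposure, reporter mRNA measured by RT-PCR, 6-FAM labelling, HpaI digestion and capillary electrophoresis. Bidirectional fitting relative to DMSO.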

[18] = ATG_Sox_CIS: Attagene CIS-FACTORIAL HepG2 Assay for human SRY-box transcription factor (SOX) (AID 2282960); details: HepG2 Attagene cis-factorial SOX reporter, mRNA; actives raise or lower the signal
How it was run: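 Transient MRTU transfection of HepG2; 24 h compound incubation; TriZol RNA, oligo(dT) RT, PCR, 6-FAM primer extension, HpaI cut, CE. Bidirectional fit, DMSO = baseline.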

[19] = target: Transcription factor Sp1 (Homo sapiens) (UniProt P08047); assay: ATG_Sp1_CIS: Attagene CIS-FACTORIAL HepG2 Assay for human Specificity Protein 1 (Sp1) (AID 2282961); details: HepG2 Sp1 cis-reporter transcription, actives raise or lower the signal
Transcription factor Sp1 (Homo sapiens), sequence (P08047 whole entry, looked up): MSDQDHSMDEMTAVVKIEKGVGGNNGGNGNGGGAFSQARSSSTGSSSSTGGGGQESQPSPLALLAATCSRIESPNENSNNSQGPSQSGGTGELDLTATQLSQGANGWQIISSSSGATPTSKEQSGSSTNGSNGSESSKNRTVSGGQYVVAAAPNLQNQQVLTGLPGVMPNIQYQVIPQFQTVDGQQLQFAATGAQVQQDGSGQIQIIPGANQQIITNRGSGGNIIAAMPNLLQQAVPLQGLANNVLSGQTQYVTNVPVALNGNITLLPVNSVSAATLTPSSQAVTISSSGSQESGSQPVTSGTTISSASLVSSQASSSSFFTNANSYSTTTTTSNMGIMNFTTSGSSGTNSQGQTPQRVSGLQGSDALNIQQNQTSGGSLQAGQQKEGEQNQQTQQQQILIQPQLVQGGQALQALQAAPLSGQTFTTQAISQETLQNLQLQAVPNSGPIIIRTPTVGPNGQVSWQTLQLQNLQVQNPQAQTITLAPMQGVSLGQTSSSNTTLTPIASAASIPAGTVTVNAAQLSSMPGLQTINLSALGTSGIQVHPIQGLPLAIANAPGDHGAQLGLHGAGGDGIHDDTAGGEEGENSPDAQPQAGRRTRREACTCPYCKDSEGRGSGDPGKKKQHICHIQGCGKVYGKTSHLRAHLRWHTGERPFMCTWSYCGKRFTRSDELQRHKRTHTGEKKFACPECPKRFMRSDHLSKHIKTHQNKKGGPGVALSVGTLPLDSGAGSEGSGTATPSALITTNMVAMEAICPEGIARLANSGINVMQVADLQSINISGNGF
How it was run: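 Endogenous Sp1 activity was gauged in human liver HepG2 cells bearing transfected reporter units under a cis-regulating promoter. After 24 h dosing, reporter mRNA was quantified by RT-PCR with capillary electrophoresis, and activity fitted bidirectionally versus DMSO.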

[20] = ATG_SREBP_CIS: Attagene CIS-FACTORIAL HepG2 Assay for human Sterol Regulatory Element Binding (SREBP) (AID 2282962); details: HepG2 Attagene cis-factorial SREBP reporter, mRNA; actives raise or lower the signal
How it was run: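 Twenty-four hours after chemical dosing of transfected HepG2 cultures, reporter RNA was converted to cDNA, amplified, end-labelled with 6-FAM and resolved by capillary electrophoresis. Responses were fitted relative to DMSO.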

Measured: AC50

CCCc1c(OCCCCc2nn[nH]n2)ccc(C(C)=O)c1O
active: [3] 135 µM | [5] 180 µM | [16] 128 µM | [17] 27.4 µM | [20] 37.4 µM
inactive: all other assays above

C=CCOCC(CC)(CO)COCC=C
active: [17] 47.1 µM
inactive: all other assays above

COCCCN
inactive: all assays above

CC(C)(Oc1ccc(Cl)cc1)C(=O)O
inactive: all assays above

CCC(C)NC(N)=O (stereo not given)
inactive: all assays above

CC/C=C\CCCCCO
active: [17] 78.4 µM
inactive: all other assays above

COC(OC)C(C)c1ccccc1 (stereo not given)
active: [17] 27.2 µM
inactive: all other assays above
